Results: PubChem BioAssay (EPA / NIEHS)
Values joined by “and” are separate entries in the source; they are usually repeats but may differ in a detail not shown here. Equal values may be shown once. Inconclusive results are not listed. A structure can be active in one record and inactive in another. Active and inactive are the calls of the source. Rule for the calls, unless noted: active = hit-call score of the fitted dose curve at least 0.9, where 1 is the maximum; inactive = score below 0.9.

Legend:
[1] = read-out: E-selectin (Homo sapiens) (UniProt P16581); assay: BSK_3C_Eselectin: BioMAP Diversity Plus: 3C Assay for Eselectin Biomarker Activity (AID 2283015); settings: primary human endothelial cells (HUVEC); actives raise or lower the signal
Summary of the method: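 Primary human umbilical vein endothelial cells (3C system) were dosed with chemical and cell-surface E-selectin measured by ELISA 24 h later. Bidirectional curve fitting used DMSO as negative control and baseline.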

[2] = read-out: Interleukin-1 alpha (IL1a), IL1A (gene 3552); assay: BSK_BE3C_IL1a: BioMAP Diversity Plus: BE3C Assay for Interleukin-1 alpha (IL1a) Biomarker Activity (AID 2283016); settings: primary human bronchial epithelial cells; actives raise or lower the signal
Summary of the method: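 Human primary bronchial epithelial cells, 24 h chemical exposure; IL-1a quantified by ELISA, fitted bidirectionally against DMSO. Cytotoxicity assessed in parallel by SRB total-protein staining at the time of measurement.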

[3] = read-out: Monocyte Chemoattractant Protein-1 (MCP1), CCL2 (gene 6347); assay: BSK_3C_MCP1: BioMAP Diversity Plus: 3C Assay for Monocyte Chemoattractant Protein-1 (MCP1) Biomarker Activity (AID 2283017); settings: primary human endothelial cells (HUVEC); actives raise or lower the signal
Summary of the method: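 Primary human umbilical vein endothelial cells (3C system) were exposed to test chemical for 24 h, after which MCP-1 was quantified by ELISA. Activity was fitted bidirectionally against DMSO as negative control and baseline.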

[4] = read-out: Monocyte Chemoattractant Protein-1 (MCP1), CCL2 (gene 6347); assay: BSK_4H_MCP1: BioMAP Diversity Plus: 4H Assay for Monocyte Chemoattractant Protein-1 (MCP1) Biomarker Activity (AID 2283018); settings: primary human endothelial cells (HUVEC); actives raise or lower the signal
Summary of the method: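 Human umbilical vein endothelial cells (4H system) exposed to chemicals for 24 h in 96-well format. MCP-1 measured by ELISA; bidirectional fitting against DMSO, with SRB total-protein staining in parallel cultures for cytotoxicity.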

[5] = read-out: Interleukin-8 (IL8), CXCL8 (gene 3576); assay: BSK_3C_IL8: BioMAP Diversity Plus: 3C Assay for Interleukin-8 (IL8) Biomarker Activity (AID 2283020); settings: primary human endothelial cells (HUVEC); actives raise or lower the signal
Summary of the method: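 Primary human umbilical vein endothelial cells were dosed for 24 h. IL-8 was quantified by ELISA and fitted bidirectionally against DMSO. Cytotoxicity was assessed in parallel cultures by SRB staining at 560 nm.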

[6] = read-out: Monokine induced gamma interferon (MIG), CXCL9 (gene 4283); assay: BSK_3C_MIG: BioMAP Diversity Plus: 3C Assay for Monokine induced gamma interferon (MIG) Biomarker Activity (AID 2283021); settings: primary human endothelial cells (HUVEC); actives raise or lower the signal;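 for AC50: MIG protein level measured by immunoassay in the treated endothelial cultures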
Summary of the method: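 HUVEC primary endothelial cultures dosed with chemical; MIG quantified by ELISA at 24 h. Data fitted bidirectionally against DMSO control, with parallel SRB total-protein staining for cytotoxicity.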

[7] = biological target: human Vitamin D Receptor (VDR), VDR (gene 7421) (UniProt P11473); assay: ATG_VDR_TRANS: Attagene TRANS-FACTORIAL HepG2 Assay for human Vitamin D Receptor (VDR) (AID 2283022; active = hit-call score of the fitted dose curve at least 0.9, where 1 is the maximum)
human Vitamin D Receptor (VDR), VDR (gene 7421), sequence (P11473 whole entry, looked up, the tested form may be a part): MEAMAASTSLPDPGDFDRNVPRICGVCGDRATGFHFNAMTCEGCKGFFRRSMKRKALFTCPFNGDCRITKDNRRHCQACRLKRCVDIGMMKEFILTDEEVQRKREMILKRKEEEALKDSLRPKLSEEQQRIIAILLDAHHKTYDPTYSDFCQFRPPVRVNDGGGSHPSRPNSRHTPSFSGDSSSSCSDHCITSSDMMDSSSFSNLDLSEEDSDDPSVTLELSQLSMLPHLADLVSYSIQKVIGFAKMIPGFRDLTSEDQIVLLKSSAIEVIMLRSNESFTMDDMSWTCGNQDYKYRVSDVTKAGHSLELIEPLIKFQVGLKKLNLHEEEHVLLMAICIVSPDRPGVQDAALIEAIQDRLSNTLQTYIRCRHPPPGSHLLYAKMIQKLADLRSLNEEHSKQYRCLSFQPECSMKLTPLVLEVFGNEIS
Summary of the method: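 HepG2 cells were transiently transfected with multiple GAL4-UAS reporter units, so signal reflects exogenous chimeric receptor-Gal4 activity. After 24 h compound exposure, reporter mRNA was measured by RT-PCR, fluorescent labelling and capillary electrophoresis, fitted for gain of signal versus DMSO.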

[8] = BSK_3C_SRB: Viability Assessment in the BioMAP Diversity Plus: 3C Assay (AID 2283023); settings: primary human endothelial cells (HUVEC);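 note: fitted both ways against DMSO so a hit may be signal rise or drop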
Summary of the method: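 Primary human umbilical vein endothelial cells in the 3C system were read 24 h after compound dosing. Total protein was stained with 0.1% sulforhodamine B after 10% TCA fixation and read at 560 nm, with bidirectional fitting against DMSO as baseline.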

[9] = read-out: Matrix Metallopeptidase 1 (MMP1), MMP1 (gene 4312); assay: BSK_BE3C_MMP1: BioMAP Diversity Plus: BE3C Assay for Matrix Metallopeptidase 1 (MMP1) Biomarker Activity (AID 2283024); settings: primary human bronchial epithelial cells; actives raise or lower the signal
Summary of the method: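 Human primary bronchial epithelial cells (BE3C system) dosed for 24 h; MMP-1 quantified by ELISA. Bidirectional fit against DMSO; cytotoxicity tracked in parallel cultures by SRB total-protein staining.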

[10] = read-out: Pselectin, SELP (gene 6403); assay: BSK_4H_Pselectin: BioMAP Diversity Plus: 4H Assay for Pselectin Biomarker Activity (AID 2283026); settings: primary human endothelial cells (HUVEC); actives raise or lower the signal
Summary of the method: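 Primary human umbilical vein endothelial cells were treated 24 h, and cell-surface P-selectin was then quantified by ELISA. Bidirectional fit versus DMSO; cytotoxicity checked in parallel cultures by SRB total-protein staining.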

[11] = BSK_4H_SRB: Viability Assessment in the BioMAP Diversity Plus: 4H Assay (AID 2283027); settings: primary human endothelial cells (HUVEC);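 note: cells exposed to compound for 24 h before staining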;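 for AC50: curves fitted both ways versus DMSO so AC50 may be loss or gain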
Summary of the method: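 Absorbance at 560 nm of SRB-stained total protein served as the viability read-out in confluent primary human umbilical vein endothelium 24 h after chemical treatment. Curves were fitted bidirectionally against DMSO as negative control.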

[12] = BSK_BE3C_SRB: Viability Assessment in the BioMAP Diversity Plus: BE3C Assay (AID 2283028); settings: primary human bronchial epithelial cells;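 for AC50: fitted both ways so AC50 may mark signal gain or loss versus DMSO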
Summary of the method: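 Human primary bronchial epithelial cells were exposed to test chemicals for 24 h. Total protein in parallel cultures was then measured by staining with 0.1% sulforhodamine B after 10% TCA fixation, with absorbance read at 560 nm. Activity was fitted bidirectionally against DMSO.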

[13] = biological target: human Retinoid X Receptor beta (RXRb), RXRB (gene 6257) (UniProt P28702); assay: ATG_RXRb_TRANS: Attagene TRANS-FACTORIAL HepG2 Assay for human Retinoid X Receptor beta (RXRb) (AID 2283013; active = hit-call score of the fitted dose curve at least 0.9, where 1 is the maximum)
human Retinoid X Receptor beta (RXRb), RXRB (gene 6257), sequence (P28702 whole entry, looked up, the tested form may be a part): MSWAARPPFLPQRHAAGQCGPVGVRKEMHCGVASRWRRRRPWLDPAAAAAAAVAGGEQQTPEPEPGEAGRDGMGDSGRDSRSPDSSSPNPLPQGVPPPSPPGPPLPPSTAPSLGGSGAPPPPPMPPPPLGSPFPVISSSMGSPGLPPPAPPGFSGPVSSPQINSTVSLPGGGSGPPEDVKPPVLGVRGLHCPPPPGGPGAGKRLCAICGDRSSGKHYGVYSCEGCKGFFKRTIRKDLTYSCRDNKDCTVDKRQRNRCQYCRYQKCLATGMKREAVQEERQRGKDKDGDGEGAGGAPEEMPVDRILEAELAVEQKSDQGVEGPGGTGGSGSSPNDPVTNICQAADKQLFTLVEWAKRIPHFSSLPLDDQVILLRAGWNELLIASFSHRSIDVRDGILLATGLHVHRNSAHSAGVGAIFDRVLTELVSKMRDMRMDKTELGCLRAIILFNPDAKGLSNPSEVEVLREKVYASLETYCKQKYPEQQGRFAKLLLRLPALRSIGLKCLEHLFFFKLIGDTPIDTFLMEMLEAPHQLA
Summary of the method: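 HepG2 cells were transiently transfected with multiplexed GAL4-UAS reporters and a chimeric RXRb-Gal4 construct, then exposed for 24 h. Reporter mRNA was quantified by RT-PCR, FAM labeling, HpaI digestion and capillary electrophoresis; gain of signal was scored against DMSO.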

[14] = biological target: human Thyroid Receptor alpha (THRa1), THRA (gene 7067) (UniProt P10827); assay: ATG_THRa1_TRANS: Attagene TRANS-FACTORIAL HepG2 Assay for human Thyroid Receptor alpha (THRa1) (AID 2283014; active = hit-call score of the fitted dose curve at least 0.9, where 1 is the maximum)
human Thyroid Receptor alpha (THRa1), THRA (gene 7067), sequence (P10827 whole entry, looked up, the tested form may be a part): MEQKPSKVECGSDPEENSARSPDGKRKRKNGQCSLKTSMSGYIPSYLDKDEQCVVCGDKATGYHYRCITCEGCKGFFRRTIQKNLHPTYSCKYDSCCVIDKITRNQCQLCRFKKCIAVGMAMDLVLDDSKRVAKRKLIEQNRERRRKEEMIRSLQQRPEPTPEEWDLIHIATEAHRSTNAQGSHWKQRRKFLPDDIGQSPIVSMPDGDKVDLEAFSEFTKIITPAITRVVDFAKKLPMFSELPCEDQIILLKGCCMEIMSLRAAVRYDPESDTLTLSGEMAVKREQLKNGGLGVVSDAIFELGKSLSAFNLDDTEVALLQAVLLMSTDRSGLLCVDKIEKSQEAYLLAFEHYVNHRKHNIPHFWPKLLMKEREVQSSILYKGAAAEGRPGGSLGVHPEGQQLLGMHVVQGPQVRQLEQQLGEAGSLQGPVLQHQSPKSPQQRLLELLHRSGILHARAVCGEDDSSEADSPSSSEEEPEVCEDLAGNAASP
Summary of the method: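 HepG2 cells transiently transfected with multiplexed GAL4-UAS reporter units for exogenous chimeric THRa1-Gal4; reporter mRNA measured 24 h after dosing by RT-PCR, 6-FAM labelling, HpaI digestion and capillary electrophoresis. Gain-of-signal fitted versus DMSO baseline.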

[15] = read-out: Thrombomodulin, THBD (gene 7056); assay: BSK_3C_Thrombomodulin: BioMAP Diversity Plus: 3C Assay for Thrombomodulin Biomarker Activity (AID 2283029); settings: primary human endothelial cells (HUVEC); actives raise or lower the signal
Summary of the method: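 Human umbilical vein endothelial cells were exposed to chemicals for 24 h; cell-surface thrombomodulin quantified by ELISA, with bidirectional fitting against DMSO baseline.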

[16] = biological target: Retinoic acid receptor RXR-alpha (Homo sapiens) (UniProt P19793); assay: ATG_RXRa_TRANS: Attagene TRANS-FACTORIAL HepG2 Assay for human Retinoid X Receptor alpha (RXRa) (AID 2283012; active = hit-call score of the fitted dose curve at least 0.9, where 1 is the maximum)
Retinoic acid receptor RXR-alpha (Homo sapiens), sequence (P19793 whole entry, looked up, the tested form may be a part): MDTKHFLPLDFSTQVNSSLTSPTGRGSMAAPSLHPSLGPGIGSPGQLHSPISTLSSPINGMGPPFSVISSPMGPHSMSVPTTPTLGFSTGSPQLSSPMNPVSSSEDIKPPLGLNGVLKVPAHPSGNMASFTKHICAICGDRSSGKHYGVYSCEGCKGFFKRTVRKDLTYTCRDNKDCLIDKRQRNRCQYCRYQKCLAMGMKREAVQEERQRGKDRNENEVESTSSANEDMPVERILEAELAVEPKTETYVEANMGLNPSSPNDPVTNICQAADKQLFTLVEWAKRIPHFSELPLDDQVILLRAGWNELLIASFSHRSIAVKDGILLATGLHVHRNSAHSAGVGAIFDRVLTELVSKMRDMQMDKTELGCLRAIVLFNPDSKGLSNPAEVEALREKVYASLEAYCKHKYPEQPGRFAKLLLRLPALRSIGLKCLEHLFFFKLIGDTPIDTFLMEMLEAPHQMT
Summary of the method: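 HepG2 cells transiently transfected with GAL4-UAS reporter units and chimeric RXRa-Gal4 protein, treated 24 h. Reporter mRNA measured by RT-PCR, fluorescent labelling, HpaI digestion and capillary electrophoresis. Induction fitted against DMSO.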

[17] = read-out: Human Leukocyte Antigen - DR isotype (HLADR), HLA-DRA (gene 3122); assay: BSK_3C_HLADR: BioMAP Diversity Plus: 3C Assay for Human Leukocyte Antigen - DR isotype (HLADR) Biomarker Activity (AID 2283019); settings: primary human endothelial cells (HUVEC); actives raise or lower the signal
Summary of the method: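 Primary human umbilical vein endothelial cells (3C system) were dosed with compound and cell-surface HLA-DR was quantified by ELISA at 24 h. Activity was fitted bidirectionally against DMSO as negative control and baseline.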

[18] = BSK_3C_Vis: BioMAP Diversity Plus: 3C Assay for Morphology Visualization (AID 2283025); settings: primary human endothelial cells (HUVEC);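 note: fitted both ways so gain or loss versus DMSO counts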;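 for AC50: light microscopy image of cell morphology used as background control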
Summary of the method: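 Human umbilical vein endothelial cell morphology was inspected by light microscopy 24 h after chemical dosing; scored bidirectionally relative to DMSO.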

Measured: AC50

E-selectin (Homo sapiens), sequence (P16581 whole entry, looked up): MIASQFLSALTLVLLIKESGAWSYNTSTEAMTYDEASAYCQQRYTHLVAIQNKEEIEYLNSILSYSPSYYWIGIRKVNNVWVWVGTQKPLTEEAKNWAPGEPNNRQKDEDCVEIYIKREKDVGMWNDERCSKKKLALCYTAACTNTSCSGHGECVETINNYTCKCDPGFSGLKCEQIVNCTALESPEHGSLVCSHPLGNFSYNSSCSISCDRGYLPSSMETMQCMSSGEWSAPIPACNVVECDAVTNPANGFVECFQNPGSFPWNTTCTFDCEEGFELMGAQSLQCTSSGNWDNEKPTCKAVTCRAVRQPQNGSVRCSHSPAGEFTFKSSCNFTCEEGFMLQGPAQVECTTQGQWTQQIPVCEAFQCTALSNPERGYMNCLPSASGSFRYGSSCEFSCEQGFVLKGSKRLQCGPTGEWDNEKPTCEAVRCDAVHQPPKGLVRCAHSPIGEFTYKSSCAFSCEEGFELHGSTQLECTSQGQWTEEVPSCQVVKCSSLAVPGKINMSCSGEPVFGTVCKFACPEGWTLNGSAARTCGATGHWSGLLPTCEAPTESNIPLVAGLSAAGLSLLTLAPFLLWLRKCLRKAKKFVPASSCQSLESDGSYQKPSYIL

OCC(F)(F)C(F)(F)C(F)(F)CO
not listed: [13] | [14] | [15] | [16] | [17] | [18]
inactive: all other assays above

O=C1c2ccccc2C(=O)c2c(Cl)cccc21
active: [13] 28.4 µM
inactive: [14] | [7]

OC(O)C(F)(F)C(F)(F)F
not listed: [2] | [13] | [14] | [16] | [17] | [18]
inactive: all other assays above

CCCCCCCCCCCCCC[P+](CCCC)(CCCC)CCCC
inactive: [16] | [13] | [7]

CCOCOCC
inactive: [16] | [14] | [7]

CCN=C1C=CC(=C(c2ccc(N(CC)CC)cc2)c2ccc(N(CC)CC)cc2)c2ccccc21
active: [1] 3.62 µM and 2.78 µM | [3] 2.22 µM and 2.19 µM | [4] 1.03 µM and 1.16 µM | [5] 4.77 µM and 4.29 µM | [6] 2.92 µM and 3.32 µM | [10] 1.46 µM and 957 nM | [11] 1.76 µM and 1.74 µM | [15] 4.54 µM and 3.14 µM
inactive: [12]

CCCCCCCCCCCC(=O)Cl
inactive: [7]
active: [13] 38.5 µM

Oc1ccc2c(c1)CCC2
inactive: [13] | [14] | [7]

CCCCOC(=O)C(C)O (centres undefined)
inactive: [13] | [14] | [7]

OCC(O)CC(F)(F)C(F)(F)C(F)(F)C(F)(F)F (centres undefined)
not listed: [8] | [13] | [14] | [17] | [18]
inactive: all other assays above

CCOC(=O)CCC(C)=O
inactive: [13]

CCCCCCCC/C=C\CCCCCCCC(=O)OCC(O)CO (centres undefined)
inactive: [14] | [7]

OCCCCC(F)(F)C(F)(F)C(F)(F)C(F)(F)F
not listed: [9] | [13] | [14] | [16] | [17] | [18]
inactive: all other assays above

CCC(Cc1c(I)cc(I)c(N)c1I)C(=O)O (centres undefined)
inactive: [14] | [7]

CC1=CCC2C(=O)OC(=O)C2C1 (centres undefined)
inactive: [7]

OCC(F)(F)C(F)(F)C(F)(F)C(F)(F)C(F)(F)C(F)(F)CO
not listed: [13] | [14] | [15] | [18]
inactive: all other assays above

Oc1ccc(C2(c3ccc(O)c(C4CCCCC4)c3)CCCCC2)cc1C1CCCCC1
inactive: [14]

FC(F)(F)C(F)(F)C(F)(F)C(F)(F)C(F)(F)C(F)(F)CC[Si](Cl)(Cl)Cl
not listed: [2] | [9] | [14] | [18]
inactive: all other assays above

OCC1CCCO1 (centres undefined)
inactive: [13] | [7]

CC(C)=CCCC(C)O (centres undefined)
inactive: [13] | [7]

O=S(=O)(O)CCC(F)(F)C(F)(F)C(F)(F)C(F)(F)F
inactive: [14] | [1] | [2] | [3] | [4] | [5] | [6] | [7] | [10] | [11] | [12] | [15]
active: [5] 30 µM

CC(C)(C)c1cc(CCC(=O)NCCCCCCNC(=O)CCc2cc(C(C)(C)C)c(O)c(C(C)(C)C)c2)cc(C(C)(C)C)c1O
active: [18] 3.25 µM
not listed: [2] | [7] | [13] | [14] | [15]
inactive: all other assays above

NC(O)(C(F)(F)F)C(F)(F)F
not listed: [2] | [8] | [13] | [16] | [17] | [18]
inactive: all other assays above

CCN(CCO)S(=O)(=O)C(F)(F)C(F)(F)C(F)(F)C(F)(F)C(F)(F)C(F)(F)C(F)(F)C(F)(F)F
active: [2] 45.7 µM and 19.5 µM | [3] 23.1 µM and 9.73 µM | [17] 42.6 µM and 20.2 µM | [5] 13.7 µM | [10] 19.1 µM | [11] 45.8 µM and 40.1 µM | [12] 44.5 µM and 37.2 µM | [15] 12.6 µM and 21.8 µM
inactive: [14] | [1] | [4] | [5] | [6] | [7] | [10]

c1ccc(C[P+](c2ccccc2)(c2ccccc2)c2ccccc2)cc1
active: [14] 18.6 µM
inactive: [7]

CCCCCCCCCCCCC[N+](C)(C)Cc1ccccc1
inactive: [16] | [13] | [14] | [7]

FC(F)(F)C(F)(F)C(F)(F)C(F)(F)C(F)(F)C(F)(F)C(F)(F)CCI
not listed: [8] | [13] | [17] | [18]
inactive: all other assays above

CC1=CC2C3C=CC(C3)C2C1C (centres undefined)
not listed: [9] | [13] | [14]
inactive: all other assays above

CC(C)CC=C(C=O)c1ccccc1
inactive: [13] | [7]
